This note sets out measurements from the supplement of paper PMC6658780.

Where a name gives a salt, the structure may show the parent alone. ± gives the standard deviation of the averaged measurements.

One test deals with Klebsiella pneumoniae KPC-119. The test is described as follows: percent growth inhibition of drug + antibiotic vs DMSO control; higher = more growth inhibition. The settings on record: antibiotic (0.125x MIC): colistin; 20 µM.
Consider `CCn1cc(C(=O)O)c(=O)c2cc(F)c(N3CCNCC3)nc21` [Enoxacin], for which the percent growth inhibition turned out to be 97.72 ± 0.24%.
For `CS(=O)(=O)c1ccc([C@@H](O)[C@@H](CF)NC(=O)C(Cl)Cl)cc1` [Florfenicol], the percent growth inhibition turned out to be 88.4 ± 7.8%.
As to `COc1cccc2c1C(=O)c1c(O)c3c(c(O)c1C2=O)C[C@@](O)(C(C)=O)C[C@@H]3O[C@H]1C[C@H](N)[C@H](O)[C@H](C)O1` [Daunorubicin hydrochloride], the percent growth inhibition is 97.24 ± 0.46%.
Still for that read-out and setting: the same measure for `C[C@H]1c2cccc(O)c2C(=O)C2=C(O)[C@]3(O)C(=O)C(C(N)=O)=C(O)[C@@H](N(C)C)[C@@H]3[C@@H](O)[C@@H]21` [Doxycycline hydrochloride]: 91.4 ± 2.1%; for `O=C1NCN(c2ccccc2)C12CCN(CCCC(c1ccc(F)cc1)c1ccc(F)cc1)CC2` [Fluspirilen]: 96.4 ± 1.1%; for `CN(C)CCCN1c2ccccc2Sc2ccc(Cl)cc21` [Chlorpromazine hydrochloride]: 2.49 ± 2.4%.
For `C=CC1=C(C(=O)O)N2C(=O)[C@@H](NC(=O)/C(=N\OCC(=O)O)c3csc(N)n3)[C@H]2SC1` [Cefixime], the percent growth inhibition was determined as 97.8 ± 1.9%.
The same measure, in the same setting: the same measure for `CCCCC(CC)CNC(=N)NC(=N)NCCCCCCNC(=N)NC(=N)NCC(CC)CCCC` (stereo unspecified) [Alexidine dihydrochloride]: 94.8 ± 1.6%; for `CCCCCCCCNC(C)C(O)c1ccc(SC(C)C)cc1` (stereo unspecified) [Suloctidil]: 94.63 ± 0.84%; for `COC(=O)N/N=C/c1c[n+]([O-])c2ccccc2[n+]1[O-]` [Carbadox]: 87.5 ± 11%.
The same measure, in the same setting: with `NCC[C@H](O)C(=O)N[C@@H]1C[C@H](N)[C@@H](O[C@H]2O[C@H](CN)[C@@H](O)[C@H](O)[C@H]2O)[C@H](O)[C@H]1O[C@H]1O[C@H](CO)[C@@H](O)[C@H](N)[C@H]1O` [Amikacin hydrate] the figure was 92.29 ± 0.57%; with `CC1COc2c(N3CCN(C)CC3)c(F)cc3c(=O)c(C(=O)O)cn1c23` (stereo unspecified) [Ofloxacin], 97.8 ± 1.4%; with `Oc1c(I)cc(Cl)c2cccnc12` [Clioquinol], 98.97 ± 0.28%.

Still in this test, the particulars now being: antibiotic (0.125x MIC): gentamicin; 7 µM.
`CCn1cc(C(=O)O)c(=O)c2cc(F)c(N3CCNCC3)nc21` [Enoxacin]: the percent growth inhibition is -1.06 ± 6.9%.
Still for that read-out and setting: the same measure for `CO/N=C(\C(=O)N[C@@H]1C(=O)N2C(C(=O)O)=C(C[N+]3(C)CCCC3)CS[C@H]12)c1csc(N)n1` [Cefepime hydrochloride]: 37.1 ± 3.7%.
Same read-out and setting: with `C=CC1=C(C(=O)O)N2C(=O)[C@@H](NC(=O)/C(=N\OCC(=O)O)c3csc(N)n3)[C@H]2SC1` [Cefixime] the figure was 29.8 ± 2%; with `CCCCC(CC)CNC(=N)NC(=N)NCCCCCCNC(=N)NC(=N)NCC(CC)CCCC` (stereo unspecified) [Alexidine dihydrochloride], 99.857 ± 0.088%.
Same read-out and setting: the same measure for `COC(=O)N/N=C/c1c[n+]([O-])c2ccccc2[n+]1[O-]` [Carbadox]: 15.7 ± 0.29%; for `NCC[C@H](O)C(=O)N[C@@H]1C[C@H](N)[C@@H](O[C@H]2O[C@H](CN)[C@@H](O)[C@H](O)[C@H]2O)[C@H](O)[C@H]1O[C@H]1O[C@H](CO)[C@@H](O)[C@H](N)[C@H]1O` [Amikacin hydrate]: 30.1 ± 9.4%.
With `CC1COc2c(N3CCN(C)CC3)c(F)cc3c(=O)c(C(=O)O)cn1c23` (stereo unspecified) [Ofloxacin], the percent growth inhibition stood at 99.97 ± 0.11%.

The test is the same for the next values; noted with them: antibiotic (0.125x MIC): gentamicin; 20 µM.
For the molecule `C=CC1=C(C(=O)O)N2C(=O)[C@@H](NC(=O)/C(=N\OCC(=O)O)c3csc(N)n3)[C@H]2SC1` [Cefixime], the percent growth inhibition stood at 97.5 ± 3.4%.
Turning to `Nc1nc(/C(=C/CC(=O)O)C(=O)N[C@@H]2C(=O)N3C(C(=O)O)=CCS[C@H]23)cs1` [Ceftibuten], the percent growth inhibition came to 99.37 ± 0.26%.
On the same count and under the same terms, the same measure for `CCCCC(CC)CNC(=N)NC(=N)NCCCCCCNC(=N)NC(=N)NCC(CC)CCCC` (stereo unspecified) [Alexidine dihydrochloride]: 99.929 ± 0.046%.
Same read-out and setting: with `NCC[C@H](O)C(=O)N[C@@H]1C[C@H](N)[C@@H](O[C@H]2O[C@H](CN)[C@@H](O)[C@H](O)[C@H]2O)[C@H](O)[C@H]1O[C@H]1O[C@H](CO)[C@@H](O)[C@H](N)[C@H]1O` [Amikacin hydrate] the figure was 99.83 ± 0.21%; with `CC1COc2c(N3CCN(C)CC3)c(F)cc3c(=O)c(C(=O)O)cn1c23` (stereo unspecified) [Ofloxacin], 99.953 ± 0.055%.

Still in this test, the particulars now being: antibiotic (0.125x MIC): meropenem; 20 µM.
Turning to `Nc1nc(/C(=C/CC(=O)O)C(=O)N[C@@H]2C(=O)N3C(C(=O)O)=CCS[C@H]23)cs1` [Ceftibuten], the percent growth inhibition amounted to 94.5 ± 4.1%.
Still for that read-out and setting: the same measure for `CCCCC(CC)CNC(=N)NC(=N)NCCCCCCNC(=N)NC(=N)NCC(CC)CCCC` (stereo unspecified) [Alexidine dihydrochloride]: 100.04 ± 0.0019%.
Still for that read-out and setting: with `NCC[C@H](O)C(=O)N[C@@H]1C[C@H](N)[C@@H](O[C@H]2O[C@H](CN)[C@@H](O)[C@H](O)[C@H]2O)[C@H](O)[C@H]1O[C@H]1O[C@H](CO)[C@@H](O)[C@H](N)[C@H]1O` [Amikacin hydrate] the figure was 99.71 ± 0.1%; with `CC1COc2c(N3CCN(C)CC3)c(F)cc3c(=O)c(C(=O)O)cn1c23` (stereo unspecified) [Ofloxacin], 99.92 ± 0.12%.

A further test concerns Klebsiella pneumoniae NCTC-13439. Described as above. The settings on record: antibiotic (0.125x MIC): ciprofloxacin; 7 µM.
As for `Cc1nc2n(c(=O)c1CCN1CCC(c3noc4cc(F)ccc34)CC1)CCCC2` [Risperidone], the percent growth inhibition was found to be 15.5 ± 4.5%.
Still for that read-out and setting: with `N=C(NCCCCCCNC(=N)NC(=N)Nc1ccc(Cl)cc1)NC(=N)Nc1ccc(Cl)cc1` [Chlorhexidine] the figure was 38.3 ± 1.2%.
Still for that read-out and setting: the same measure for `COc1c(N2C[C@@H]3CCCN[C@@H]3C2)c(F)cc2c(=O)c(C(=O)O)cn(C3CC3)c12` [Moxifloxacin]: 25.8 ± 7.3%; for `O=C(OCC(O)CO)c1ccccc1Nc1ccnc2cc(Cl)ccc12` (stereo unspecified) [Glafenine hydrochloride]: 6.41 ± 16%; for `NC1CCN(c2nc3c(cc2F)c(=O)c(C(=O)O)cn3-c2ccc(F)cc2F)C1` (stereo unspecified) [Tosufloxacin hydrochloride]: 88.1 ± 8.8%.
As for `CC(=O)CCCCn1c(=O)c2c(ncn2C)n(C)c1=O` [Pentoxifylline], the percent growth inhibition was 2.24 ± 1.5%.
Take `NC1CCN(c2c(F)cc3c(=O)c(C(=O)O)cn(C4CC4)c3c2Cl)C1` (stereo unspecified) [Clinafloxacin]: the percent growth inhibition amounted to 13.8 ± 8.5%.
In the case of `CCN1CCN(c2cc3c(cc2F)c(=O)c(C(=O)O)cn3C2CC2)CC1` [Enrofloxacin], the percent growth inhibition worked out at 7.59 ± 7.8%.
Still for that read-out and setting: with `Cc1c(F)c(N2CCNC(C)C2)cc2c1c(=O)c(C(=O)O)cn2C1CC1` (stereo unspecified) [Grepafloxacin] the figure was 18.9 ± 3.6%.
On the same count and under the same terms, the same measure for `NC(=O)N/N=C/c1ccc([N+](=O)[O-])o1` [Nitrofural]: 10.1 ± 18%.
As to `COc1c(N2CCNC(C)C2)c(F)cc2c(=O)c(C(=O)O)cn(C3CC3)c12` (stereo unspecified) [Gatifloxacin], the percent growth inhibition was 26.2 ± 8.2%.
In the case of `C#C[C@]1(OC(C)=O)CC[C@H]2[C@@H]3CCC4=CC(=NO)CC[C@@H]4[C@H]3CC[C@@]21CC` (mixture of isomers) [Norgestimate], the percent growth inhibition was -7.59 ± 3.1%.
